# According to publication PMC11006913:
# Numbering of substitutions follows the chain as printed.
# Tests used:
# Test in all cases: PBM; 200 nM protein, PBS
# Conditions in all cases: dsDNA, one strand shown
# HOXC9 [1] = target: HOXC9 (Homo sapiens, UniProt P31274 178-260, K195R)
# PAX4 [2] = target: T1, PAX4 (Homo sapiens, UniProt O43316 9-242, R200K)
# T1 sequence: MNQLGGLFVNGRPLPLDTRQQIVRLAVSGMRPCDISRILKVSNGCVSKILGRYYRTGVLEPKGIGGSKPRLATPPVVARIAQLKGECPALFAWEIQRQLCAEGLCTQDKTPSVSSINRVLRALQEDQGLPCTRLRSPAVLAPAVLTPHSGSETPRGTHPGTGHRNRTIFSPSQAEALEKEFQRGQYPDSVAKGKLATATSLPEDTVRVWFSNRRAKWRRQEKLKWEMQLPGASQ
# HOXC9 [3] = target: HOXC9 (Homo sapiens, UniProt P31274 178-260)
# HOXC9 [4] = target: HOXC9 (Homo sapiens, UniProt P31274 178-260, R193K)
# PAX4 [5] = target: T2, PAX4 (Homo sapiens, UniProt O43316 9-242, F177Y)
# T2 sequence: T1 sequence with F169Y, K192R
# HOXC9 [6] = target: HOXC9 (Homo sapiens, UniProt P31274 178-260, R222W)
# HESX1 [7] = target: HESX1 (Homo sapiens, UniProt Q9UBX0 95-180, F115L)
# HOXA7 [8] = target: HOXA7 (Homo sapiens, UniProt P31268 116-202)
# HOXC10 [9] = target: HOXC10 (Homo sapiens, UniProt Q9NYD6 254-340)
# HOXB6 [10] = target: HOXB6 (Homo sapiens, UniProt P17509 132-218, K202E)
# HOXB9 [11] = target: HOXB9 (Homo sapiens, UniProt P17482 171-250)
# HOXC10 [12] = target: HOXC10 (Homo sapiens, UniProt Q9NYD6 254-340, K271E)
# HOXD13 [13] = target: HOXD13 (Homo sapiens, UniProt P35453 263-343, T313A)
# HOXB9 [14] = target: HOXB9 (Homo sapiens, UniProt P17482 171-250, R186Q)
# HOXA7 [15] = target: HOXA7 (Homo sapiens, UniProt P31268 116-202, W177C)
# HOXB6 [16] = target: HOXB6 (Homo sapiens, UniProt P17509 132-218)
# HESX1 [17] = target: HESX1 (Homo sapiens, UniProt Q9UBX0 95-180, R109Q)
# HOXD13 [18] = target: HOXD13 (Homo sapiens, UniProt P35453 263-343, T313R)
# HOXD13 [19] = target: HOXD13 (Homo sapiens, UniProt P35453 263-343)
# Sequence of HOXD13 (Homo sapiens, UniProt P35453 263-343) (P35453 263-343): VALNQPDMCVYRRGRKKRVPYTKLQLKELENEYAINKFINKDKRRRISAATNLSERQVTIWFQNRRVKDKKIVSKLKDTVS
# Sequence of HOXC9 (Homo sapiens, UniProt P31274 178-260, K195R) (P31274 178-260 K195R): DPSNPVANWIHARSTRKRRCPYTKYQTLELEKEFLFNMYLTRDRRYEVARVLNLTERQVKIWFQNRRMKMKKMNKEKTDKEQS
# Sequence of HOXB9 (Homo sapiens, UniProt P17482 171-250, R186Q) (P17482 171-250 R186Q): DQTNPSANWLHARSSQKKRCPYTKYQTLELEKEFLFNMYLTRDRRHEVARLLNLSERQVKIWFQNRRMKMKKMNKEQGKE
# Sequence of HOXD13 (Homo sapiens, UniProt P35453 263-343, T313R) (P35453 263-343 T313R): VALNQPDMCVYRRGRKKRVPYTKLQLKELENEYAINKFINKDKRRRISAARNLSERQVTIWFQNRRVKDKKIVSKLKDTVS
# Sequence of HOXB6 (Homo sapiens, UniProt P17509 132-218) (P17509 132-218): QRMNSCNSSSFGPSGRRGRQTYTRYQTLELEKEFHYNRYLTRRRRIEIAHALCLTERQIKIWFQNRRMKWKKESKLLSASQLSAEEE
# Sequence of HOXB6 (Homo sapiens, UniProt P17509 132-218, K202E) (P17509 132-218 K202E): as the sequence (P17509 132-218) above, with K71E counted along it
# Sequence of HOXC9 (Homo sapiens, UniProt P31274 178-260) (P31274 178-260): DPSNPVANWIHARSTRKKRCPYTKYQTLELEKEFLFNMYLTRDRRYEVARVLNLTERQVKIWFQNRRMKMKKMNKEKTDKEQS
# Sequence of HOXB9 (Homo sapiens, UniProt P17482 171-250) (P17482 171-250): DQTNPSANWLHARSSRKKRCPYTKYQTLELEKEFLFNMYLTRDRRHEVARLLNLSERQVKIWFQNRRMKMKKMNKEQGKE
# Sequence of HOXA7 (Homo sapiens, UniProt P31268 116-202, W177C) (P31268 116-202 W177C): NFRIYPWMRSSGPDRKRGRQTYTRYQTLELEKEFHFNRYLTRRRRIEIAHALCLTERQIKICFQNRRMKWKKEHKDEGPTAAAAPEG
# Sequence of HESX1 (Homo sapiens, UniProt Q9UBX0 95-180, F115L) (Q9UBX0 95-180 F115L): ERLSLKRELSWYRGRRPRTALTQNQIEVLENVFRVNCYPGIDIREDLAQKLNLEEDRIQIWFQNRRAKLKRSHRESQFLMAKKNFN
# Sequence of HOXD13 (Homo sapiens, UniProt P35453 263-343, T313A) (P35453 263-343 T313A): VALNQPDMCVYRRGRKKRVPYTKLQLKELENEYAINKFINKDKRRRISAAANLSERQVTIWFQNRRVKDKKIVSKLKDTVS
# Sequence of HOXC9 (Homo sapiens, UniProt P31274 178-260, R222W) (P31274 178-260 R222W): as the sequence (P31274 178-260) above, with R45W counted along it
# Sequence of HOXA7 (Homo sapiens, UniProt P31268 116-202) (P31268 116-202): as the sequence (P31268 116-202 W177C) above, with C62W counted along it
# Sequence of HOXC9 (Homo sapiens, UniProt P31274 178-260, R193K) (P31274 178-260 R193K): as the sequence (P31274 178-260) above, with R16K counted along it
# Sequence of HOXC10 (Homo sapiens, UniProt Q9NYD6 254-340, K271E) (Q9NYD6 254-340 K271E): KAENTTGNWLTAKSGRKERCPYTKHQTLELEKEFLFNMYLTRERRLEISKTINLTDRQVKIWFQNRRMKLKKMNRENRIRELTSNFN
# Sequence of HOXC10 (Homo sapiens, UniProt Q9NYD6 254-340) (Q9NYD6 254-340): as the sequence (Q9NYD6 254-340 K271E) above, with E18K counted along it
# Sequence of HESX1 (Homo sapiens, UniProt Q9UBX0 95-180, R109Q) (Q9UBX0 95-180 R109Q): as the sequence (Q9UBX0 95-180 F115L) above, with R15Q, L21F counted along it
sequence,measurement,setting,value
CGAGGGTC,binding signal,HOXC9 [1],"9.55 upbm affinity estimate (log intensity, higher = more binding, comparable within an allelic series)"
same,binding signal,PAX4 [2],"8.99 upbm affinity estimate (log intensity, higher = more binding, comparable within an allelic series)"
same,binding signal,HOXC9 [3],"9.61 upbm affinity estimate (log intensity, higher = more binding, comparable within an allelic series)"
same,binding signal,HOXC9 [4],"9.61 upbm affinity estimate (log intensity, higher = more binding, comparable within an allelic series)"
same,binding signal,PAX4 [5],"9.23 upbm affinity estimate (log intensity, higher = more binding, comparable within an allelic series)"
same,binding signal,HOXC9 [6],"9.69 upbm affinity estimate (log intensity, higher = more binding, comparable within an allelic series)"
CATTAGAG,binding signal,HESX1 [7],"6.84 upbm affinity estimate (log intensity, higher = more binding, comparable within an allelic series)"
CATTAATG,binding signal,HOXC9 [1],"12.8 upbm affinity estimate (log intensity, higher = more binding, comparable within an allelic series)"
same,binding signal,HOXA7 [8],"12 upbm affinity estimate (log intensity, higher = more binding, comparable within an allelic series)"
same,binding signal,HOXC10 [9],"12.3 upbm affinity estimate (log intensity, higher = more binding, comparable within an allelic series)"
same,binding signal,PAX4 [2],"11.8 upbm affinity estimate (log intensity, higher = more binding, comparable within an allelic series)"
same,binding signal,HOXB6 [10],"10.3 upbm affinity estimate (log intensity, higher = more binding, comparable within an allelic series)"
same,binding signal,HOXB9 [11],"12.1 upbm affinity estimate (log intensity, higher = more binding, comparable within an allelic series)"
same,binding signal,HOXC9 [3],"12.9 upbm affinity estimate (log intensity, higher = more binding, comparable within an allelic series)"
same,binding signal,HOXC9 [4],"12.8 upbm affinity estimate (log intensity, higher = more binding, comparable within an allelic series)"
same,binding signal,HOXC10 [12],"12.2 upbm affinity estimate (log intensity, higher = more binding, comparable within an allelic series)"
same,binding signal,PAX4 [5],"11 upbm affinity estimate (log intensity, higher = more binding, comparable within an allelic series)"
same,binding signal,HOXD13 [13],"11.6 upbm affinity estimate (log intensity, higher = more binding, comparable within an allelic series)"
same,binding signal,HOXB9 [14],"11.9 upbm affinity estimate (log intensity, higher = more binding, comparable within an allelic series)"
same,binding signal,HOXC9 [6],"11 upbm affinity estimate (log intensity, higher = more binding, comparable within an allelic series)"
same,binding signal,HOXA7 [15],"8.9 upbm affinity estimate (log intensity, higher = more binding, comparable within an allelic series)"
same,binding signal,HOXB6 [16],"12.4 upbm affinity estimate (log intensity, higher = more binding, comparable within an allelic series)"
ATTAGTGC,binding signal,HESX1 [7],"6.94 upbm affinity estimate (log intensity, higher = more binding, comparable within an allelic series)"
TATCAATA,binding signal,HESX1 [17],"7.49 upbm affinity estimate (log intensity, higher = more binding, comparable within an allelic series)"
same,binding signal,HESX1 [7],"7.36 upbm affinity estimate (log intensity, higher = more binding, comparable within an allelic series)"
CCATTAAG,binding signal,HOXA7 [8],"11.6 upbm affinity estimate (log intensity, higher = more binding, comparable within an allelic series)"
same,binding signal,HOXB6 [10],"9.89 upbm affinity estimate (log intensity, higher = more binding, comparable within an allelic series)"
same,binding signal,HOXA7 [15],"8.82 upbm affinity estimate (log intensity, higher = more binding, comparable within an allelic series)"
same,binding signal,HOXB6 [16],"12 upbm affinity estimate (log intensity, higher = more binding, comparable within an allelic series)"
CGGTTCCC,binding signal,HOXB9 [11],"8.52 upbm affinity estimate (log intensity, higher = more binding, comparable within an allelic series)"
same,binding signal,HOXB9 [14],"8.49 upbm affinity estimate (log intensity, higher = more binding, comparable within an allelic series)"
GACCAGGC,binding signal,HOXA7 [8],"8.38 upbm affinity estimate (log intensity, higher = more binding, comparable within an allelic series)"
same,binding signal,PAX4 [2],"9.22 upbm affinity estimate (log intensity, higher = more binding, comparable within an allelic series)"
same,binding signal,HOXB9 [11],"8.23 upbm affinity estimate (log intensity, higher = more binding, comparable within an allelic series)"
same,binding signal,PAX4 [5],"9.29 upbm affinity estimate (log intensity, higher = more binding, comparable within an allelic series)"
same,binding signal,HOXB9 [14],"8.26 upbm affinity estimate (log intensity, higher = more binding, comparable within an allelic series)"
same,binding signal,HOXA7 [15],"8.39 upbm affinity estimate (log intensity, higher = more binding, comparable within an allelic series)"
TCCATTAA,binding signal,HOXA7 [8],"11.2 upbm affinity estimate (log intensity, higher = more binding, comparable within an allelic series)"
same,binding signal,HOXB6 [10],"9.96 upbm affinity estimate (log intensity, higher = more binding, comparable within an allelic series)"
same,binding signal,HOXB9 [14],"11.5 upbm affinity estimate (log intensity, higher = more binding, comparable within an allelic series)"
same,binding signal,HOXA7 [15],"8.72 upbm affinity estimate (log intensity, higher = more binding, comparable within an allelic series)"
same,binding signal,HOXB6 [16],"11.7 upbm affinity estimate (log intensity, higher = more binding, comparable within an allelic series)"
CGGGCTAG,binding signal,HOXC9 [1],"9.53 upbm affinity estimate (log intensity, higher = more binding, comparable within an allelic series)"
same,binding signal,HOXC9 [3],"9.6 upbm affinity estimate (log intensity, higher = more binding, comparable within an allelic series)"
same,binding signal,HOXD13 [18],"9.56 upbm affinity estimate (log intensity, higher = more binding, comparable within an allelic series)"
same,binding signal,HOXC9 [4],"9.51 upbm affinity estimate (log intensity, higher = more binding, comparable within an allelic series)"
same,binding signal,HOXD13 [19],"9.47 upbm affinity estimate (log intensity, higher = more binding, comparable within an allelic series)"
same,binding signal,HOXD13 [13],"9.73 upbm affinity estimate (log intensity, higher = more binding, comparable within an allelic series)"
same,binding signal,HOXC9 [6],"9.67 upbm affinity estimate (log intensity, higher = more binding, comparable within an allelic series)"
CGCCGCCG,binding signal,HOXA7 [8],"8.5 upbm affinity estimate (log intensity, higher = more binding, comparable within an allelic series)"
same,binding signal,HOXC10 [9],"10 upbm affinity estimate (log intensity, higher = more binding, comparable within an allelic series)"
same,binding signal,HOXD13 [18],"9.36 upbm affinity estimate (log intensity, higher = more binding, comparable within an allelic series)"
same,binding signal,HOXD13 [19],"9.39 upbm affinity estimate (log intensity, higher = more binding, comparable within an allelic series)"
same,binding signal,HOXC10 [12],"10 upbm affinity estimate (log intensity, higher = more binding, comparable within an allelic series)"
same,binding signal,HOXD13 [13],"9.5 upbm affinity estimate (log intensity, higher = more binding, comparable within an allelic series)"
same,binding signal,HOXA7 [15],"8.25 upbm affinity estimate (log intensity, higher = more binding, comparable within an allelic series)"
CGTGCCTC,binding signal,HOXC10 [9],"10 upbm affinity estimate (log intensity, higher = more binding, comparable within an allelic series)"
same,binding signal,HOXB6 [10],"8.93 upbm affinity estimate (log intensity, higher = more binding, comparable within an allelic series)"
same,binding signal,HOXB9 [11],"8.2 upbm affinity estimate (log intensity, higher = more binding, comparable within an allelic series)"
same,binding signal,HOXC10 [12],"9.99 upbm affinity estimate (log intensity, higher = more binding, comparable within an allelic series)"
same,binding signal,HOXB9 [14],"8.24 upbm affinity estimate (log intensity, higher = more binding, comparable within an allelic series)"
same,binding signal,HOXB6 [16],"8.84 upbm affinity estimate (log intensity, higher = more binding, comparable within an allelic series)"
AGTCATTA,binding signal,HOXA7 [8],"11.5 upbm affinity estimate (log intensity, higher = more binding, comparable within an allelic series)"
same,binding signal,HOXB6 [10],"9.89 upbm affinity estimate (log intensity, higher = more binding, comparable within an allelic series)"
same,binding signal,HOXA7 [15],"8.85 upbm affinity estimate (log intensity, higher = more binding, comparable within an allelic series)"
same,binding signal,HOXB6 [16],"11.7 upbm affinity estimate (log intensity, higher = more binding, comparable within an allelic series)"
CCTGACCC,binding signal,HOXB9 [11],"8.65 upbm affinity estimate (log intensity, higher = more binding, comparable within an allelic series)"
same,binding signal,HOXB9 [14],"8.66 upbm affinity estimate (log intensity, higher = more binding, comparable within an allelic series)"
ATTAATCG,binding signal,PAX4 [2],"11.6 upbm affinity estimate (log intensity, higher = more binding, comparable within an allelic series)"
same,binding signal,PAX4 [5],"11.1 upbm affinity estimate (log intensity, higher = more binding, comparable within an allelic series)"
GTTAATGA,binding signal,HOXA7 [8],"11.3 upbm affinity estimate (log intensity, higher = more binding, comparable within an allelic series)"
same,binding signal,HOXB6 [10],"9.94 upbm affinity estimate (log intensity, higher = more binding, comparable within an allelic series)"
same,binding signal,HOXC10 [12],"11.9 upbm affinity estimate (log intensity, higher = more binding, comparable within an allelic series)"
same,binding signal,HOXA7 [15],"8.79 upbm affinity estimate (log intensity, higher = more binding, comparable within an allelic series)"
same,binding signal,HOXB6 [16],"11.8 upbm affinity estimate (log intensity, higher = more binding, comparable within an allelic series)"
TATTAATA,binding signal,HOXC9 [1],"12.6 upbm affinity estimate (log intensity, higher = more binding, comparable within an allelic series)"
same,binding signal,HOXA7 [8],"11.2 upbm affinity estimate (log intensity, higher = more binding, comparable within an allelic series)"
same,binding signal,PAX4 [2],"11.7 upbm affinity estimate (log intensity, higher = more binding, comparable within an allelic series)"
same,binding signal,HOXB6 [10],"10 upbm affinity estimate (log intensity, higher = more binding, comparable within an allelic series)"
same,binding signal,HOXD13 [18],"10.9 upbm affinity estimate (log intensity, higher = more binding, comparable within an allelic series)"
same,binding signal,HOXC9 [4],"12.5 upbm affinity estimate (log intensity, higher = more binding, comparable within an allelic series)"
same,binding signal,HOXD13 [19],"11.9 upbm affinity estimate (log intensity, higher = more binding, comparable within an allelic series)"
same,binding signal,PAX4 [5],"11.1 upbm affinity estimate (log intensity, higher = more binding, comparable within an allelic series)"
same,binding signal,HOXD13 [13],"12 upbm affinity estimate (log intensity, higher = more binding, comparable within an allelic series)"
same,binding signal,HOXC9 [6],"11.1 upbm affinity estimate (log intensity, higher = more binding, comparable within an allelic series)"
same,binding signal,HESX1 [7],"8.46 upbm affinity estimate (log intensity, higher = more binding, comparable within an allelic series)"
same,binding signal,HOXA7 [15],"9.08 upbm affinity estimate (log intensity, higher = more binding, comparable within an allelic series)"
same,binding signal,HOXB6 [16],"11.7 upbm affinity estimate (log intensity, higher = more binding, comparable within an allelic series)"
